HEK cytotox: Cytotoxic Profiling in HEK 293 Cell Line of Diverse Libraries Using Quantitative High-Throughput Screening | HEK 293 viability, ATP luminescence (CellTiter-Glo), 48-72 h | Potency, µM (highest dose often 115 µM), inactives show top-dose activity change, negative = cytotoxicity, actives largely listed as inhibitors | 6.6% of 94,000 active; note: nearly all actives have a fitted effect of over 60% in size
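HEK 293 cells seeded at 250 cells/well were exposed to compound for 48 or 72 hr at 37 degree Celsius. Viability taken as ATP content by CellTiter-Glo luminescence.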
Luciferase inh: Firefly luciferase inhibition profiling of diverse chemical library using quantitative high-throughput screening; Luciferin 4-monooxygenase (Photinus pyralis), P08659; purified P. pyralis luciferase, luminescence, biochemical; Potency, µM (top dose mostly 115 µM), most hits filed as inhibitors; 2.5% of 76,000 active; AID 1347043, 2019; note: nearly all actives have a fitted effect of over 65% in size
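Biochemical qHTS: compound (6-point titration) added to 10uM D-luciferin plus 10uM ATP in Tris acetate pH 7.5 buffer with Mg, Tween-20 and BSA, then purified enzyme at 10nM; light output imaged.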
3T3 cytotox: Cytotoxic Profiling in NIH 3T3 Cell Line of Diverse Libraries Using Quantitative High-Throughput Screening; NIH 3T3 viability, CellTiter-Glo ATP luminescence, 48-72 h; Potency, µM (highest dose often 96.7 µM), inactives show at the top dose activity change, negative = cytotoxicity, actives largely listed as inhibitors; 4.3% of 94,000 active; note: nearly all actives have a fitted effect of over 55% in size
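Cytotoxicity was measured by CellTiter-Glo ATP luminescence after 48 or 72 h compound exposure at 37 °C. Mouse NIH 3T3 fibroblasts were seeded at 400 cells/well and dosed by 23 nL pin transfer.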
NPR1 antag: Natriuretic polypeptide receptor (hNpr1) antagonism - Primary qHTS; HEK293 hNpr1 GloSensor cGMP, ANP-stimulated luminescence; Potency, µM (highest dose often 46.3 µM), for the others: at the highest dose activity change, negative = inhibition, most hits filed as inhibitors; 1.6% of 76,000 active; AID 1347048, 2019; calls by dose curve; note: nearly all actives have a fitted effect of over 60% in size
Target sequence (P16066 whole entry, looked up): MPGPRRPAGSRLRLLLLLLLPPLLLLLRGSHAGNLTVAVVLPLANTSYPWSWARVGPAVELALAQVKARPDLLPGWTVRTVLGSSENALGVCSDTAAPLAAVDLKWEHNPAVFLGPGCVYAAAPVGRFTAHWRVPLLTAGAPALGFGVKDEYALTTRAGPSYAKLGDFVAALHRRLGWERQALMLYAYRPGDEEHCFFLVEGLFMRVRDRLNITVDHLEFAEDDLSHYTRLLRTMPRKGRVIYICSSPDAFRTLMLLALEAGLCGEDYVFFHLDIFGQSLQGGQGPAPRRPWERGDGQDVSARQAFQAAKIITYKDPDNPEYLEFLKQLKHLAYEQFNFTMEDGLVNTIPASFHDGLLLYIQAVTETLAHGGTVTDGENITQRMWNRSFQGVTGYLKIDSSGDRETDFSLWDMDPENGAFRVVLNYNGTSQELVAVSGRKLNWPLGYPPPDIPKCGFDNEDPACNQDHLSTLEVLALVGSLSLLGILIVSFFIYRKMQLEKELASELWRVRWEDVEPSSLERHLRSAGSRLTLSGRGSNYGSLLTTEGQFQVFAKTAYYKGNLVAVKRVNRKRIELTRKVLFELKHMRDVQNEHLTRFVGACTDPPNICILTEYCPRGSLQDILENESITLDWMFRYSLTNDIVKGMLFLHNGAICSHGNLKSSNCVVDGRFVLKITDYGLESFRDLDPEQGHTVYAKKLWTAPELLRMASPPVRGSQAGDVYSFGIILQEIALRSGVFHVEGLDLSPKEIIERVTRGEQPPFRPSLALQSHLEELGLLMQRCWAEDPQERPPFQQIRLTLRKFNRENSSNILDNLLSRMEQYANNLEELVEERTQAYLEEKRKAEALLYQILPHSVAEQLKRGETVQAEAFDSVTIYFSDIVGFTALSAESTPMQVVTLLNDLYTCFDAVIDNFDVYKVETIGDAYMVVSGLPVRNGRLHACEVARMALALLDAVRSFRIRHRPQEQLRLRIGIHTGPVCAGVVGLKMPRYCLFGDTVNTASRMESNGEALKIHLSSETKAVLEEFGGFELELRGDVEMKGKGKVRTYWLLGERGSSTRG
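HEK293 cells stably expressing human Npr1 and cGMP GloSensor pGS-40F, loaded 2 h with 2% GloSensor reagent, given compound 30 min at room temperature. Luminescence read before and 20 min after 0.1 nM hNppA.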
* marks the source's active call; other numbers are inactive results; i = inactive; u = inconclusive; x = no result given; ! = repeats disagree; [ ] = another dose, or the depositor's remark. Only some compounds are listed: those with a hit (about 11% of all), similar ones and a draw of the others. Unless noted, calls come from the whole dose curve; as a rule, active = well fitted curve in the direction sought with a large enough effect; inconclusive = small, poorly fitted or top-dose-only effect, or another doubt; inactive = no such curve, though single readings can be large; an effect the other way counts as inactive or inconclusive. % is set by controls: 0 for no effect and ±100 for the full control effect; potency is the fitted concentration of half-maximal effect.

SMILES	HEK cytotox	Luciferase inh	3T3 cytotox	NPR1 antag
COc1ccccc1Nc1ccnc(N2CCC(C(=O)NCc3cccc(C(F)(F)F)c3)CC2)n1	u	x	32µM*	x
O=C(NC1CCCN(c2ccnc3ccnn23)C1)c1ccc2c(c1)OCO2 (stereo not drawn)	35µM*	x	u	x
O=C(Nc1ccc(F)cc1F)c1cc(-c2ccc[nH]2)n[nH]1	u	14µM*	-24%	2%
Cc1ccc(CNC(=O)c2ccc3c(c2)CN(Cc2cccc(F)c2F)CCO3)cc1	79µM*	i	u	-3%
COc1cccc(-c2ccc(C(=O)N3CCC(NC(=O)Nc4ccccc4F)CC3)cc2)c1	16µM*	x	u	x
O=C(Nc1ccc(Oc2ccccc2)cc1)N[C@H]1CO[C@H]2[C@@H]1OC[C@H]2OC(=O)Nc1cccc2ccccc12	18µM*	i	u	u
Cc1ccc(C2Cn3nnc(C(=O)N4CCC(C(=O)NCC(C)c5ccccc5)CC4)c3CO2)cc1 (stereo not drawn)	-1%	32µM*	i	-1%
Cc1ccc(-c2cc(-c3cccnc3)c3cncn3c2)cn1	u	i	40µM*	-14%[70.6 µM]
Cc1cccc(CC(=O)N2CCCN(c3cc(-c4ccc(Cl)cc4)[nH]n3)CC2)c1	u	i	40µM*	u
O=c1n(-c2ccc([N+](=O)[O-])cc2)nc2n1CCN(Cc1cccc3ccccc13)C2	u	i	u	-20%
CC1(C(=O)NCc2ccncc2)CCc2cnc(NCc3ccccc3)nc21 (stereo not drawn)	-28%[172 µM]	i	45µM*	5%[70.6 µM]
COC[C@H]1CCCN1Cc1cn(Cc2ccccc2)nc1-c1cc2ccccc2o1	u	u	u	-12%
O=C(Cc1cccc(Cl)c1)N1CCN(c2nccc(Nc3ccccc3F)n2)CC1	28µM*	x	u	x
O=C(Nc1cccc(C(F)(F)F)c1)N[C@H]1CO[C@H]2[C@@H]1OC[C@@H]2Nc1nccc(-c2ccc(-c3ccccc3)cc2)n1	35µM*	i	32µM*	1%
Cc1ccc(NC(=O)Cn2c(N3CCC(C)CC3)nc(C)cc2=O)cc1	u	i	u	u
COC(=O)c1ccc2nc(C[C@@H]3C[C@@H](C(C)C)[C@H](CNCc4ccccc4F)C=C3C)[nH]c2c1	u	i	22µM*	4%
Cc1noc(C)c1-c1cc(-c2ccc(CO)cc2)cn2cncc12	u	i	u	-2%[70.6 µM]
COCCNC(=O)C(C)(C)Oc1nn(Cc2cccc(Cl)c2)c2ccccc12	79µM*	i	u	-27%[70.6 µM]
O=[S+]1([O-])NCC2(CCN(Cc3ccc(OC(F)(F)F)cc3)C2)Nc2ccccc21 (stereo not drawn)	79µM*	i	u	9%
Cc1ccc(CN2C[C@@H](CO)[C@H](c3nc(C)no3)C2)cc1	i	i	-5%	12%
CCS(=O)(=O)N1CCCCCCNC(=O)[C@@H]2C[C@@H](C(=O)NCCc3c[nH]c4ccccc34)C[C@@H]21	35µM*	i	-13%	-14%
CCc1ccccc1CN1CCCC12Cc1ccccc1CNC2=O (stereo not drawn)	79µM*	x	u	x
COCC(=O)N1CCCC1C(=O)N1CCC(c2ccccc2)CC1 (stereo not drawn)	-3%	x	-8%	x
COc1cccc(C(=O)N2CCC(N3C(=O)c4c(c(C)nn4-c4ccccc4)C3C3CC3)C2)c1 (stereo not drawn)	35µM*	x	u	x
CCN1c2cc(C(=O)Nc3ccc(OC)c(Cl)c3)ccc2C(=O)N2CCCCC21 (stereo not drawn)	35µM*	i	22µM*	-26%
SMILES	HEK cytotox	Luciferase inh	3T3 cytotox	NPR1 antag
c1ccc2ncc(CN3CCC[C@H]3c3nc(-c4ccc(OC5CCCCC5)nc4)no3)cc2c1	u	i	u	u
O=C(NCC(=O)N1CCC(Cc2ccccc2)CC1)c1cccc(-c2ccsc2)c1	u	x	-25%	x
CC(=O)Nc1cccc(-c2ccc3c(n2)c(=O)ncn3Cc2ccccc2)c1	-6%[172 µM]	i	u	-7%[70.6 µM]
Cc1nc(-c2ccc(F)cc2)n(CC(=O)Nc2cccc(C(F)(F)F)c2)c(=O)c1CCO	20µM*	i	22µM*	u
O=c1n(-c2ccc([N+](=O)[O-])cc2)nc2n1CCN(Cc1ccc(C(F)(F)F)cc1)C2	35µM*	i	u	14µM*
O=C(CN1CCCc2nc(-c3ccccc3)ncc2C1=O)N1CCOCC1	u	x	-33%	x
Cc1noc(C)c1-c1cc2c(c(-c3cccc(O)c3)c1)C(=O)N(C)C2	u	i	-51%[138 µM]	-2%[70.6 µM]
O=C(NC1CCCN(c2ccnc3ccnn23)C1)c1ccc(Cl)cc1 (stereo not drawn)	40µM*	x	u	x
O=C(c1ccc2nnc(-c3cccc(OC(F)(F)F)c3)n2c1)N1CCCC1	-19%	x	u	x
CSc1ccc(-c2nc(CN(C)Cc3cnccn3)c(C)o2)cc1	-26%	i	-9%	2%
C[S+](=O)([O-])N1CCc2nc(C3CC3)nc(-c3ccc(Cl)cc3)c2C1	u	x	32µM*	x
Cc1cccc(CN2CCCC3(Cc4ccccc4CNC3=O)C2)c1 (stereo not drawn)	-18%	x	-2%	x
O=C(NCc1cc(F)ccc1F)C1Cn2cccc2C(=O)N1Cc1ccccc1 (stereo not drawn)	-12%	i	-17%	0%
COc1ccc(OC)c(C(O)Cn2ccn3nc(-c4ccc(C(C)C)cc4)cc3c2=O)c1 (stereo not drawn)	32µM*	u	-9%	u
COC(=O)N1CCc2nc(-c3ccc(OC)cc3)nc(-c3ccccc3)c2C1	u	i	u	-15%
COCC(=O)N[C@H]1C[C@@H](c2nc(-c3ccc(OC(F)(F)F)cc3)no2)N(C)C1	u	u	u	1%[70.6 µM]
NCc1cccc(-c2cc(F)cc(F)c2)c1	u	x	89µM*	x
O=C1NCCCCCN(C(=O)CC2CCCC2)[C@@H]2C[C@@H](C(=O)N3CCc4ccccc4C3)C[C@H]12	32µM*	i	u	-11%
Nc1nc2c(s1)C(c1ccc(F)cc1F)CC(=O)N2 (stereo not drawn)	6%	u	-23%	-24%
O=C(c1cccs1)N1CCCn2cc(-c3ccc4c(c3)OCO4)nc21	u	40µM*	i	3%
COCc1nnc(C2CC3(CCN(C(=O)c4ccc(C)s4)CC3)CN2C)o1 (stereo not drawn)	-5%	x	-9%	x
CNC(=O)CCn1ncc2cc(OCc3ccccc3-c3ccc(F)cc3)ccc21	71µM*	u	u	-10%[70.6 µM]
COc1cccc(CNC(=O)c2nnn3cc(C)[nH]c(=O)c23)c1	12%	i	-15%	2%
O=C(NCc1cccs1)c1cc(Br)cn2ccnc12	u	u	u	15%[70.6 µM]
COc1cccc(-c2c(C(=O)NCC3CC3)nc3sccn23)c1	-28%	x	u	x
Cn1ncc2c(C(=O)NCc3cccc(F)c3)cc(-c3ccc(C(F)(F)F)cc3)nc21	40µM*	x	-29%	x
